VACV mCherry inh: qHTS for Stage-Specific Inhibitors of Vaccinia Orthopoxvirus: mCherry Reporter Primary qHTS | Potency, µM (top dose mostly 36.5 µM), actives largely listed as inhibitors | 310,000 tested, 0.63% active | Vaccinia virus mCherry reporter infection, fluorescence | AID 720579, 2013; calls by dose curve; tested in A549 cells; also: nearly all actives have a fitted effect of over 35% in size
HCV inhibitor: qHTS Assay for Inhibitors of Hepatitis C Virus (HCV); Huh7.5.1 HCVcc-Cre infection, luciferase reporter, 44 h; Potency, µM (series often up to 41.8 µM), most hits filed as inhibitors; 340,000 tested, 3.4% active
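1,000 cells/well; 4 h culture; + compound; + HCVcc-Cre (~0.5 moi); 44 h; luciferase substrate, RT 15 min; read 15 sec.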
Sm TGR block: qHTS Assay for the Inhibitors of Schistosoma Mansoni Peroxiredoxins | AID 485364, 2010 | Potency, µM (titrated, usually from 114 µM), usual class: inhibitors | Schistosoma mansoni thioredoxin glutathione reductase (TGR), Q962Y6 | purified TGR, DTNB reduction, TNB absorbance 405 nm | 360,000 tested, 3% active; also: nearly all actives have a fitted effect of over 60% in size
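First, TGR (20 nM dispensed) and NADPH were mixed with compound. Second, a 15 min room-temperature incubation followed. Third, further NADPH and then DTNB were added to start the reaction. Finally, TNB absorbance was monitored kinetically.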
FMDV antiviral: High Throughput Screening for Foot and Mouth Disease Virus Antivirals; FMDV antiviral cell-based qHTS; Potency, µM (series often up to 57.9 µM), most hits filed as inhibitors; 410,000 tested, 1.2% active; AID 1159524, 2015; calls by dose curve; tested in HEK293T cells; also: read-out not given here; nearly all actives have a fitted effect of over 45% in size
HCMV antiviral: qHTS Assay for inhibitors of the human cytomegalovirus (HCMV); HFF cells, HCMV-luciferase reporter, 72 h; active compounds read low; activity change, negative = inhibition, % at 57.5 µM; 410,000 tested, 4.5% active; AID 1259415, 2018; in the data active = activity change below about -60%; inconclusive = no clear call, values can overlap the other calls; inactive = above about -39%
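Two compound doses tested in HFFs infected with HCMV-luciferase, MOI 1 PFU/cell, 72 h at 37C. Lysate luminescence read with OneGlo; data normalized against buffer-only and 10uM Salinomycin inhibitor controls.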
Vaccinia Venus: qHTS for Stage-Specific Inhibitors of Vaccinia Orthopoxvirus: Venus Reporter Primary qHTS; Vaccinia virus Venus reporter expression, fluorescence; Potency, µM (series often up to 36.5 µM), usual class: inhibitors; 330,000 tested, 0.46% active; calls by dose curve; tested in A549 cells; also: nearly all actives have a fitted effect of over 30% in size
Each line names hits and unclear results; the compound was inactive in the other large screens; ! = a repeat was not active. Shown are actives, neighbours in structure and some others; about 9.3% of the full set was active somewhere. Unless noted, calls follow the shape of the dose curve; as a rule, active = well fitted curve in the direction sought with a large enough effect; inconclusive = small, poorly fitted or top-dose-only effect, or another doubt; inactive = no such curve, though single readings can be large; an effect the other way counts as inactive or inconclusive.

O=[N+]([O-])c1ccc(-[n+]2ccc3ccccc3c2)c([N+](=O)[O-])c1	VACV mCherry inh 10µM, HCV inhibitor inconclusive, Sm TGR block 1.8µM, FMDV antiviral 28µM, Vaccinia Venus inconclusive
CCOC(=O)C1=C2c3ccc4ccccc4c3CC(C)(C)N2C(=O)C1=O	none
Cc1cc(-c2ccccc2)nc2c(Br)c(=O)[nH]n12	Sm TGR block 45µM (no result: VACV mCherry inh, Vaccinia Venus)
Cc1cccc(N(CC(O)CN2CCOCC2)S(=O)(=O)c2ccccc2)c1 (stereo unspecified)	none
S=C1SCN(Cc2cccnc2)CN1Cc1cccnc1	FMDV antiviral inconclusive, HCMV antiviral -95
CC(C)(C)C(=O)Cn1ncc(N2CCOCC2)c(Cl)c1=O	none
Cc1cc(OCCCSc2nc(-c3ccc(C(C)(C)C)cc3)nc3cc(=O)[nH]n23)ccc1Cl	HCMV antiviral -64 (no result: HCV inhibitor)
Cc1[nH]c2ccccc2c1Cc1nnc(SCCC#N)o1	HCV inhibitor inconclusive
O=C(Nc1cccc([N+](=O)[O-])c1)c1ccc([N+](=O)[O-])o1	FMDV antiviral inconclusive, HCMV antiviral -87, Vaccinia Venus inconclusive (no result: HCV inhibitor, Sm TGR block)
COc1cc(Cl)c(C)cc1NC(=O)CCCn1c(=O)oc2ccccc21	Vaccinia Venus inconclusive
CCOC(=O)c1c(-c2ccccc2)oc2ccc(OCC(=O)NNC(=O)CCCC(=O)O)cc12	none (no result: VACV mCherry inh, Vaccinia Venus)
Cc1nc2ccc(NC(=O)c3cccs3)cc2c(=O)n1Cc1ccc(Cl)cc1	VACV mCherry inh 11µM, HCV inhibitor inconclusive, HCMV antiviral -98, Vaccinia Venus inconclusive (no result: FMDV antiviral)
COc1cc(NC(=O)CN2C(=O)C(c3ccc(Cl)cc3)=NC23CCCCC3)cc(OC)c1	HCMV antiviral -93 (no result: HCV inhibitor)
COc1ccc(CC(=O)NCCS(=O)(=O)N2CCN(c3ccccc3OC)CC2)cc1	none
S=C(NC1CCCC1)N1CCN(c2cccc(Cl)c2)CC1	HCV inhibitor 13µM, FMDV antiviral inconclusive, HCMV antiviral inconclusive (no result: VACV mCherry inh, Vaccinia Venus)
O=C(COc1ccccc1)NCc1nnc2c3ccccc3c(-c3ccccc3)nn12	HCMV antiviral -63
O=C(c1ccco1)N(CCCN1CCOCC1)c1nc(-c2ccc(F)cc2)cs1	HCV inhibitor 11.2µM, Vaccinia Venus inconclusive (no result: FMDV antiviral)
Cc1cccnc1NC(=O)CCCc1c[nH]c2ccccc12	none
O=C(c1ccc2ncsc2c1)N1CCN(c2ccccc2Cl)CC1	HCMV antiviral inconclusive
CN1CCN(Cc2nc(Cc3cccc(F)c3)no2)CC1c1ccccc1 (stereo unspecified)	none
C[C@@H]1CN([C@@H](C)CO)C(=O)CCCn2nncc2CO[C@@H]1CN(C)S(=O)(=O)c1ccc(Cl)cc1	none (no result: HCV inhibitor, Sm TGR block)
CCOC(=O)N1CCN(c2ccnc3cc(Cl)ccc23)CC1	HCMV antiviral -63
NC(=O)C1CCN(C(=O)Cc2ccc([N+](=O)[O-])cc2)CC1	none
O=C(CSc1nnc(-c2ccccc2)n1-c1ccccc1)c1cccs1	none
COc1cc(/C=C/C(=O)c2c(O)cc(C)oc2=O)cc(OC)c1O	Sm TGR block 100µM, FMDV antiviral 14.1µM, HCMV antiviral -67.5
CCOC(=O)C(C)Sc1nnc2ccc3ccccc3n12 (stereo unspecified)	HCMV antiviral -86 (no result: HCV inhibitor)
CCCCNc1c(-c2ccc(OC)c(SC(C)CC)c2)nc2ccc(C)cn12 (stereo unspecified)	VACV mCherry inh inconclusive, HCV inhibitor inconclusive, FMDV antiviral 32µM, HCMV antiviral -63! (no result: Sm TGR block)
CCNC(=O)NC(=O)C(C)OC(=O)CCCc1nc2ccccc2s1 (stereo unspecified)	none
N#C/C(=C\c1cccc([N+](=O)[O-])c1)c1nnc2n1CCCCC2	HCMV antiviral -69
COc1ccc(CCNC(=O)c2cc(S(=O)(=O)N3CCOCC3)ccc2N2CCCC2)cc1OC	HCV inhibitor inconclusive
